In PubChem BioAssay (NCI):
This is part of a sample that, as a whole, favours compounds with a hit. Of some 83,000 tested, about 20% had one in any assay.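 Each cell line was grown in a 96-well plate and treated with one concentration of compound for 48 hours. Values below 10 were considered active.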 Values without a mark were called inactive. Calls of active or inactive are those of the source.

Assays:
Experiment in all cases: NCI-60 one-dose screen, 48 h (100 = growth as untreated, 0 = no growth, -100 = all killed)
Conditions in all cases: 10 µM
T-47D breast = system: T-47D breast
BT-549 breast = system: BT-549 breast
MDA-MB-435 melanoma = system: MDA-MB-435 melanoma
SW-620 colon = system: SW-620 colon
MCF7 breast = system: MCF7 breast
HCT-116 colon = system: HCT-116 colon
HCC-2998 colon = system: HCC-2998 colon
KM12 colon = system: KM12 colon

SMILES | growth (T-47D breast) | growth (BT-549 breast) | growth (MDA-MB-435 melanoma) | growth (SW-620 colon) | growth (MCF7 breast) | growth (HCT-116 colon) | growth (HCC-2998 colon) | growth (KM12 colon)
Cc1cc(NC(=O)c2ccc(C)c(Nc3nccc(-c4cccnc4)n3)c2)cc(-n2cnc(C)c2)c1 | -4.71% (active) | 41.1% | 12.2% | 50.2% | 24.4% | -64.1% (active) | 70.8% | 35.1%
Cc1c(Cl)cccc1NC(=O)CCCl | 92.3% | 99.7% | 105% | 106% | 102% | 89.4% | 99.1% | 100%
COc1ccc(C(=O)CSc2nc(-c3cc(OC)ccc3OC)cc(-c3ccc(OC)cc3)c2C#N)cc1 | 85.7% | 89.9% | 100% | 110% | 101% | 94% | 108% | 92.1%
O=C(O)Cc1ccc(O)c(O)c1 | 83.2% | 88.3% | 103% | 103% | 91% | 105% | 92.2% | 98.6%
C=C(NC(=O)C(=C)NC(=O)c1csc(C2=NC3c4csc(n4)C4NC(=O)c5csc(n5)C(C(C)(O)C(C)O)NC(=O)C5CSC(=N5)C(=CC)NC(=O)C(C(C)O)NC(=O)c5csc(n5)C3(CC2)NC(=O)C(C)NC(=O)C(=C)NC(=O)C(C)NC(=O)C(C(C)CC)NC2C=Cc3c(C(C)O)cc(nc3C2O)C(=O)OC4C)n1)C(N)=O (stereo not given) | 40.4% | 0.0683% (active) | 4.84% (active) | 1.83% (active) | 16.7% | -70.9% (active) | 79.3% | 28.3%
O=C(O)COc1c(Cl)cc([N+](=O)[O-])cc1Cl | 108% | 90% | 105% | 110% | 94.7% | 83.4% | 101% | 98.1%
CS(=O)(=O)c1nccc(-c2c(-c3cccc(OCc4ccccc4)c3)nc3sccn23)n1 | 65% | 54.9% | 78.5% | 47.1% | 77.4% | 58.3% | 32.4% | 50.7%
NC1=CC(=O)C(=O)c2cccnc21 | 97.9% | 86% | -82.8% (active) | 73.8% | 52.5% | 86.6% | 83% | 76.7%
Cc1cccc(N=Cc2ccccc2O)c1C | 106% | 90% | 102% | 112% | 98.8% | 106% | 104% | 114%
O=C(Nc1cc(Cl)cc2c1-c1ccc(Cl)cc1C2O)C(Cl)Cl (stereo not given) | 54.1% | 95.3% | 79.2% | 79.5% | 64.5% | 51.1% | 95.2% | 76.4%
COc1cccc2ccc(CC(O)(c3ccccc3)c3ccccc3)nc12 | 43.7% | 94.1% | 106% | 98.7% | 24.6% | 77.1% | 97.1% | 67.3%
CC1CCCC(C(=O)O)C1C(=O)O (stereo not given) | 90.9% | 95.9% | 102% | 98.9% | 103% | 99.5% | 92.9% | 106%
CC(C)(C)OC(=O)N1CCc2c(sc3ncnc(N/N=C/c4ccccc4Br)c23)C1 | 41.5% | 92.3% | 77.9% | 55% | -12% (active) | 41.6% | 92.3% | 92.1%
O=C(CCc1nnc2sc(-c3cc(O)c(O)c(O)c3)nn12)c1nc2ccccc2[nH]1 | 83.9% | 107% | 98.9% | 116% | 85.8% | 85.7% | 111% | 105%
C[C@]12CCC3c4ccc(O)cc4C[C@@H](CCCCCCCCCS(=O)CCCC(F)(F)C(F)(F)F)C3C1CC[C@@H]2O (stereo not given in full) | 41.2% | 86.1% | 88.8% | 97.1% | 15.9% | 71.4% | 87% | 80.4%
CCc1c2c(nc3ccc(OC(=O)N4CCC(N5CCCCC5)CC4)cc13)-c1cc3c(c(=O)n1C2)COC(=O)[C@]3(O)CC | 25.1% | 22.1% | 34.2% | 41.4% | 3.64% (active) | 22% | 28.2% | 53.1%
Cc1ccc(C(=O)/C=C/c2ccccc2)s1 | 141% | 99% | 98.5% | 100% | 40% | 60.4% | 101% | 92.8%
c1ccc2c(c1)Cc1ccccc1N2CCN1CCCCC1 | 90.3% | 86.3% | 106% | 89.1% | 89.4% | 56.8% | 86% | 95.3%
CN1CCc2c(sc3nc4n(-c5ccc(Cl)cc5)cnn4c(=O)c23)C1 | 91.8% | 93.4% | 102% | 110% | 70.6% | 98% | 104% | 103%
COc1cc(CNC(=O)C2CSC3(C)c4ccccc4C(=O)N23)cc(OC)c1OC (stereo not given) | 87.2% | 108% | 105% | 101% | 93.7% | 98.1% | 95.5% | 106%
Nc1nc(Cn2c(-c3nonc3N)nc3ccccc32)nc(N2CCCCC2)n1 | 83% | 89% | 39.2% | 94.4% | 83.5% | 87.7% | 95.9% | 75.6%
CCCN(CCC)C(=O)[C@H](CC)[C@@H]1CC[C@@H](C)[C@@H]([C@H](C)[C@@H](O)[C@@H](C)C(=O)[C@H](CC)C2O[C@]3(C=C[C@@H](O)[C@]4(CC[C@@](C)([C@H]5CC[C@](O)(CC)[C@H](C)O5)O4)O3)[C@H](C)C[C@@H]2C)O1 (stereo not given in full) | 11.1% | 6.17% (active) | 3.17% (active) | 9.23% (active) | -15.3% (active) | 6.43% (active) | 4.75% (active) | 19.9%
CC(C)(C)c1ccc(S(=O)(=O)N[C@H]2CC[C@H]3[C@@H]4CCc5cc(OS(=O)(=O)O)ccc5[C@H]4CC[C@]23C)cc1 | 19.9% | 47.5% | 49.9% | 56.6% | 15.3% | 26.8% | 73.2% | 40.9%
CCOC(=O)c1cc(C(=O)c2cc(OC)c(OC)c(OC)c2)n2ccc(-c3cc[n+](CC(=O)c4cc(OC)c(OC)c(OC)c4)cc3)cc12 | 50.1% | -10.9% (active) | 68.7% | -64.8% (active) | -29.3% (active) | -61.2% (active) | 109% | 45.3%
CC1OC2CC(=O)OC2C2=C1C(=O)c1c(O)c3c(c(O)c1C2=O)C1CC(O)C3(O)C(C)O1 (stereo not given) | -21.4% (active) | -98.7% (active) | -0.0926% (active) | -36.4% (active) | -71% (active) | -91.5% (active) | -28.4% (active) | -34.7% (active)
CS(=O)(=O)c1nccc(-c2c(-c3cccc(OCCc4ccccc4)c3)nc3sccn23)n1 | 92.4% | 116% | 104% | 98.2% | 69.2% | 83.9% | 109% | 104%
O=C(CCCSc1nc(-c2ccc(Cl)cc2)cc(-c2ccc(Cl)cc2)n1)NO | 24.6% | 31.9% | 24% | 23.9% | 2.7% (active) | 11.5% | 7.09% (active) | 26.3%
CC(C)N(CCOc1ccc(-c2nc3sccn3c2-c2ccnc(S(C)(=O)=O)n2)cc1)C(C)C | 105% | 90.8% | 92.6% | 78.2% | 82.5% | 61.5% | 88% | 90.4%
Cc1cc(SC#N)cc(C(C)(C)C)c1O | 80% | 87.3% | 107% | 120% | 97.4% | 70.9% | 109% | 105%
COc1ccc(C(=O)N2C=Cc3ccccc3C2C#N)cc1 (stereo not given) | 90.8% | 103% | 72.3% | 99% | 96.4% | 115% | 103% | 89.6%
